# Assay results taken from PubChem BioAssay.
# Calls of active or inactive are those of the source.
# Test system: Wnt5a (protein binding on small-molecule microarray)
# Experiment: small molecules binding Wnt5a protein – biophysical, small-molecule microarray, 635/667 nm fluorescence, primary screen (AID 1142);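 also: fluorescence read at 667 nm with signal to noise per printed feature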
# Settings: 635 nm fluorescence, higher = more signal
row,SMILES,composite z-score
1,CC1CC/C=C\[C@H]2OC34C=CCN(c5ccc(Cl)cc5)C(=O)[C@H]3N(CCCCCCO)C(=O)[C@]4(C)C2C(=O)O1 (some centres not stated),-0.765
2,O=C1C2C=CC(C(O)c3c(F)cccc3Cl)N(Nc3ccc([N+](=O)[O-])cc3)C2C(=O)N1c1ccccc1 (configuration not stated),0.469
3,[N-]=[N+]=Nc1ccccc1[C@@H]1OC(c2ccc(OCCCO)cc2)=N[C@]1(CCS(=O)(=O)c1ccccc1)C(=O)NCC(O)CO (some centres not stated),-0.0534
4,C=CC[C@@]1(C(=O)OC)N=C(c2ccc(OCCCO)cc2)O[C@@H]1c1ccccc1N=[N+]=[N-],0.938
5,COC(=O)[C@@]1(Cc2ccc(OC)cc2)[C@H]2c3cc(C(=O)N4CCCC4)n(CCn4cc([N+](=O)[O-])nc4C)c3C[C@H]2CN1C(=O)c1ccccc1,1.94
6,CN1C(=O)C2C(C3CC3)C=C3CN(Cc4cccc(Cl)c4)[C@@H]([C@@H](O)Cc4ccccc4)C3C2C1=O (some centres not stated),-0.103
7,COc1ccccc1CN1C(=O)c2ccccc2[C@](Cc2ccccc2I)(C(=O)NCC(C)C)[C@@H]1c1ccc(CO)cc1,0.0108

# Test system: not listed separately
# Experiment: ATP-based viability of Huh7 replicon cells – cell-based, CellTiter-Glo luminescence, basal, 48 h, cytotoxicity control for HCV replication inhibitor project, primary screen (AID 1143);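 also: Huh7 hepatoma cells carrying a hepatitis C replication reporter with no stimulus; test concentration not given here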
# Settings: higher = more signal, called active from +8 up or from −8 down
row,SMILES,z-score
1,CCOC(=O)C1=CC[C@@H](c2ccc(OC)cc2)N(S(=O)(=O)c2ccc(C)cc2)[C@H]1c1ccc(C)cc1,-2.4 (inactive)
2,CCOC(=O)C[C@H]1[C@H](OC(=O)Cc2ccc3c(c2)OCO3)[C@@H](NC(=O)c2ccc3ccccc3n2)c2cc(OCCCO)ccc2N1C(=O)Cc1ccc(OC)cc1,-1.01 (inactive)
3,CC(C)(C)N1CC=CC23O[C@@H]4C=CCOC(=O)[C@@H]4[C@H]2C(=O)N(CCO)[C@@H]3C1=O (some centres not stated),0.262 (inactive)
4,CCOC(=O)C1=CC[C@@H](c2ccc(OC)cc2)N(S(=O)(=O)c2ccc(C)cc2)[C@H]1CC,-5.57 (inactive)
5,COc1ccc(NN2C(C(O)c3ccc(I)cc3)C=CC3C(=O)N(C4CCCCC4)C(=O)C32)cc1 (configuration not stated),-1.7 (inactive)
6,C=CCOC(=O)[C@H]1[C@@H]2C(=O)O[C@@H](c3ccccc3)[C@@H](c3ccccc3)N2[C@@H](c2ccc(OCCOC(=O)[C@@H]3C[C@@H]4C(=O)N[C@@H](CCCC[N+](C)(C)C)C(=O)N4[C@@H]3c3ccc(O)cc3)cc2)[C@]12C(=O)Nc1ccc(I)cc12,-0.56 (inactive)
7,Cc1ccc(S[C@]2(C(=O)NCc3ccccc3)CC(=O)N(Cc3ccccc3C(F)(F)F)[C@@H]2c2ccc(CO)cc2)cc1,-2.35 (inactive)
8,CC(C)=CCCC(C)=CC(O)C1C=CC2C(=O)NC(=O)C2N1Nc1ccccn1 (configuration not stated),-0.614 (inactive)
9,O=C1O[C@H](c2ccccc2)[C@H](c2ccccc2)N2[C@H]1[C@@H](C(=O)O)[C@]1(C(=O)Nc3ccc(C#CCCO)cc31)[C@H]2c1ccc(OCCO)cc1,-0.33 (inactive)
10,C=CCN1C(=O)[C@@]2(O[C@@H](CCn3cc([C@H](O)c4ccccc4)nn3)[C@H]([Si](C)(C)c3ccc(OC)cc3)[C@H]2C)c2cc(N3C(=O)c4cccc5cccc3c45)ccc21,-3.71 (inactive)
11,NC(=O)NCC#Cc1ccc2c(c1)[C@]1(C(=O)N2)[C@H](c2ccc(OCCO)cc2)N2[C@H](c3ccccc3)[C@H](c3ccccc3)OC(=O)[C@H]2[C@@H]1C(=O)O,-4.1 (inactive)
12,CO[C@H]1O[C@H](CO)[C@@H](OC(=O)Nc2ccc3c(c2)OCO3)[C@H](OC(=O)Nc2ccccc2-c2ccccc2)[C@H]1OC(=O)Nc1ccccc1-c1ccccc1,-5.61 (inactive)
13,CC1CC/C=C\[C@H]2OC34C=CCN(c5ccc6ccccc6c5)C(=O)[C@H]3N(C(C)CO)C(=O)[C@@H]4C2C(=O)O1 (some centres not stated),-0.0174 (inactive)
14,COC(=O)[C@@]1(Cc2ccc(OC)cc2)[C@H]2c3cc(C(=O)N4CCCC4)n(Cc4ccc(C(F)(F)F)nc4)c3C[C@H]2CN1C(=O)c1ccccc1,-2.36 (inactive)
15,Cc1ccc(C(C)CC(O)C2C=CC3C(=O)N(C)C(=O)C3N2Nc2ccccc2)o1 (configuration not stated),-0.206 (inactive)
16,C=CC[C@@]1(C(=O)N(C)C)N=C(c2ccc(OCCCO)cc2)O[C@@H]1c1ccccc1CN=[N+]=[N-],-2.89 (inactive)
17,COC(=O)[C@@]1(Cc2ccccc2)[C@H]2c3cc(C(=O)N4CCCC4)n(Cc4ccc(OC)c(OC)c4)c3C[C@H]2CN1C(=O)c1ccccc1,-1.99 (inactive)
18,N#Cc1ccc(NN2C(C(O)C3CC=CCC3)C=CC3C(=O)N(c4ccccc4)C(=O)C32)cc1 (configuration not stated),0.595 (inactive)

row,SMILES,z-score
1,C=C(C)[C@@H]1CC=C(C(O)C2C=CC3C(=O)N(c4ccccc4)C(=O)C3N2Nc2ccc([N+](=O)[O-])cc2)CC1 (some centres not stated),-1.14 (inactive)
2,COc1ccc([Si](C)(C)[C@H]2[C@H](CCO)O[C@@]3(C(=O)N(Cc4cccc(N(C=O)c5ccccc5)c4)c4ccccc43)[C@@H]2C)cc1,-6.26 (inactive)
3,CCCCC(O)C1C=CC2C(=O)N(c3ccccc3)C(=O)C2N1Nc1ccc([N+](=O)[O-])cc1 (configuration not stated),-3.32 (inactive)
4,COc1ccc([Si](C)(C)[C@@H]2[C@@H](CC(=O)N3CCC[C@H]3CO)O[C@]3(C(=O)N(Cc4ccc(N5CCOC5=O)cc4)c4ccccc43)[C@H]2C)cc1,-3.75 (inactive)
5,CC(C)NC(=O)[C@@H]1c2ccccc2C(=O)N(Cc2ccccc2C(F)(F)F)[C@H]1c1ccc(CO)cc1,-2.26 (inactive)
6,CCCCCC1=C2CNC(Cc3ccccc3)(C(=O)OC)C=C2C(C)C1=O (configuration not stated),-1.49 (inactive)
7,CN(C)c1ccc(C(O)C2C=CC3C(=O)N(Cc4ccccc4)C(=O)C3N2n2cnnc2)cc1 (configuration not stated),0.166 (inactive)
8,O=C(NCC(O)CO)[C@@]1(CCS(=O)(=O)c2ccccc2)N=C(c2ccc(OCCCO)cc2)O[C@H]1c1ccccc1 (some centres not stated),-3.75 (inactive)
9,COCCCNC(=O)[C@@H]1c2ccccc2C(=O)N(Cc2ccc(OC(F)(F)F)cc2)[C@H]1c1ccc(CO)cc1,-0.429 (inactive)
10,Cc1ccc(F)cc1S(=O)(=O)N[C@H]1CCN(Cc2ccc(OC(C)C)cc2)C1,-3.11 (inactive)
11,CC1CC/C=C\[C@H]2OC34C=CCN(c5ccc(Cl)cc5)C(=O)[C@H]3N(CCCCCCO)C(=O)[C@]4(C)C2C(=O)O1 (some centres not stated),0.641 (inactive)
12,O=C1C2C=CC(C(O)c3c(F)cccc3Cl)N(Nc3ccc([N+](=O)[O-])cc3)C2C(=O)N1c1ccccc1 (configuration not stated),-1.39 (inactive)
13,[N-]=[N+]=Nc1ccccc1[C@@H]1OC(c2ccc(OCCCO)cc2)=N[C@]1(CCS(=O)(=O)c1ccccc1)C(=O)NCC(O)CO (some centres not stated),-1.33 (inactive)
14,C=CC[C@@]1(C(=O)OC)N=C(c2ccc(OCCCO)cc2)O[C@@H]1c1ccccc1N=[N+]=[N-],-3.5 (inactive)
15,COC(=O)[C@@]1(Cc2ccc(OC)cc2)[C@H]2c3cc(C(=O)N4CCCC4)n(CCn4cc([N+](=O)[O-])nc4C)c3C[C@H]2CN1C(=O)c1ccccc1,-0.798 (inactive)
16,CN1C(=O)C2C(C3CC3)C=C3CN(Cc4cccc(Cl)c4)[C@@H]([C@@H](O)Cc4ccccc4)C3C2C1=O (some centres not stated),-1.85 (inactive)
17,COc1ccccc1CN1C(=O)c2ccccc2[C@](Cc2ccccc2I)(C(=O)NCC(C)C)[C@@H]1c1ccc(CO)cc1,-2.13 (inactive)
